# Laboratory results: the supplement of paper PMC3545927
# The list shows a part of the results. The true hit rate is not given.
# Target: furin, P09958
# Experiment: furin cleavage Z-score vs untreated control; higher = more cleavage, active = 3.5 or more, inactive = 1 or less, 8 variable residues between constant flanks
# In short: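 The cleavage Z-score is the log read count relative to furin-free reactions, lowess-adjusted and scaled by median absolute deviation. Counts came from sequencing DNA released from bead-bound 8-mer peptide–cDNA fusions after digestion with purified furin for 7.5, 15 or 30 min.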
# 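Note: purified furin at 1:10 enzyme:substrate in 50 mM HEPES pH 7.5.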
# furin, P09958, sequence (P09958 whole entry): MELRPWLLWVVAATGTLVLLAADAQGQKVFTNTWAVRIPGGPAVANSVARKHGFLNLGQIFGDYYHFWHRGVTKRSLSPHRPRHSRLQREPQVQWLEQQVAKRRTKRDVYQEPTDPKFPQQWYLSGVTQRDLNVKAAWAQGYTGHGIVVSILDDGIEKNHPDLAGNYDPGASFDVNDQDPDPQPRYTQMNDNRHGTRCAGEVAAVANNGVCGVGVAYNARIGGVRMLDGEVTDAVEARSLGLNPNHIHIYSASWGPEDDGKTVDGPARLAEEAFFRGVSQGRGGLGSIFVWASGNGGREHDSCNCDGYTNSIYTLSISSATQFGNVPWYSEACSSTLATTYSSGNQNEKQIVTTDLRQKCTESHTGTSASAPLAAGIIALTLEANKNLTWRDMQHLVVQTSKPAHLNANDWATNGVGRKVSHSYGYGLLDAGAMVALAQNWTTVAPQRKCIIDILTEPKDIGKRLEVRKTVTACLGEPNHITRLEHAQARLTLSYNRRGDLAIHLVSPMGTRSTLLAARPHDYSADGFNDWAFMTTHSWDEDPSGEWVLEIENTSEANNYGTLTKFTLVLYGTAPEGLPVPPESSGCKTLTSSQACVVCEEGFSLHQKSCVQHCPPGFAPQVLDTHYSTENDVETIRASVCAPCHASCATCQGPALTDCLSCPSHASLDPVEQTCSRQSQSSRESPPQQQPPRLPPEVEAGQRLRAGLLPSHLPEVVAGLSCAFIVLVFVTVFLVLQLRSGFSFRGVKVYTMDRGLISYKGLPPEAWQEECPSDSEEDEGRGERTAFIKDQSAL
Sequence,furin cleavage Z-score (7.5 min),furin cleavage Z-score (15 min),furin cleavage Z-score (30 min)
CATTPCSGEWAGNASASA [HC1912],-1.69 (inactive),-0.859 (inactive),0.0519 (inactive)
CAMVCCSMSYAGNASASA [HC1986],0.714 (inactive),1.46,0.242 (inactive)
CAIICDECHSAGNASASA [HC817],-0.464 (inactive),-1.69 (inactive),-0.782 (inactive)
CAKDSRCDRDAGNASASA [FS-544],-1.48 (inactive),-1.29 (inactive),0.34 (inactive)
CAKSRRARRDAGNASASA [FS-1597],7.96 (active),9.22 (active),7.04 (active)
CARPDRPVLKAGNASASA [FS-2436],-0.645 (inactive),-0.376 (inactive),-0.377 (inactive)
CARKFRDLLKAGNASASA [FS-1724],-0.828 (inactive),-1.86 (inactive),0.751 (inactive)
CAQLAAPGAAAGNASASA [HC1070],-0.00694 (inactive),-2.1 (inactive),-1.59 (inactive)
CAALDTEVAAAGNASASA [HC565],1.05,0.0294 (inactive),-0.123 (inactive)
CARMAREVAAAGNASASA [FS-1909],6.15 (active),4.78 (active),6.63 (active)
CARMARNVLKAGNASASA [FS-2281],2.27,2.22,4.88 (active)
CAEPVTSTWVAGNASASA [HC2179],1.29,-0.789 (inactive),0.354 (inactive)
CARKKKGKADAGNASASA [FS-2690],0.358 (inactive),-1.8 (inactive),-1.17 (inactive)
CARKKREIRSAGNASASA [FS-2962],14.3 (active),12.6 (active),10.5 (active)
CASSNRLARFAGNASASA [FS-1284],3.54 (active),4.58 (active),6.02 (active)
CARKKRGYRDAGNASASA [FS-1856],10.5 (active),11.2 (active),8.83 (active)

Sequence,furin cleavage Z-score (7.5 min),furin cleavage Z-score (15 min),furin cleavage Z-score (30 min)
CARFARYYRDAGNASASA [FS-373],4.68 (active),4.65 (active),5.39 (active)
CASSIASWAIAGNASASA [HC514],0.395 (inactive),0.651 (inactive),2.3
CAMEECSQHLAGNASASA [HC14],1.42,0.653 (inactive),1.44
CASSNRSYRDAGNASASA [FS-1419],2.48,3.58 (active),4.08 (active)
CASMGREIRSAGNASASA [FS-1082],4.08 (active),3.82 (active),3.6 (active)
CARKKREITEAGNASASA [FS-2963],11.3 (active),12.7 (active),9.25 (active)
CAVVCCSMWYAGNASASA [HC2068],1.14,-0.944 (inactive),0.031 (inactive)
CACGNTLTCYAGNASASA [HC1515],-0.25 (inactive),-2.28 (inactive),-1.28 (inactive)
CARGDSRGSLAGNASASA [HC733],-0.929 (inactive),-0.316 (inactive),-0.341 (inactive)
CALTCYIKARAGNASASA [HC1517],-0.101 (inactive),0.266 (inactive),1.28
CARSSREKRRAGNASASA [FS-377],6.18 (active),7.1 (active),5.14 (active)
CARSSRHPRRAGNASASA [FS-714],5.43 (active),9.72 (active),6.86 (active)
CAGRCREKRRAGNASASA [FS-431],6.37 (active),7.82 (active),6.78 (active)
CARSSRSNGRAGNASASA [FS-3097],-1.39 (inactive),-0.51 (inactive),-1.39 (inactive)
CARSSRDSSAAGNASASA [FS-2092],-0.528 (inactive),-0.415 (inactive),-0.31 (inactive)
CAMWHREKRRAGNASASA [FS-1141],5.25 (active),5.23 (active),5.34 (active)
